{"source": "PubChem BioAssay AID652128", "about": "(Broad Institute, 2013)", "note": "The other results are listed elsewhere or left out. Records with an inconclusive call do not appear. The source made the active and inactive calls.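 How the source made its calls: active means fitted half-maximal concentration for signal loss at or below twice the highest dose tested, in every separate run (actives reach about 64 µM in these data); inconclusive means runs disagree, or flat partial signal loss, or poor fit; inactive means the rest.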", "data": [{"assay": "DNA-binding compounds via dye displacement, dose response, artefact control for RAD52 inhibitor project, biochemical, fluorescence polarization, cherry-pick (AID 652128)", "details": "Salmon sperm DNA/acridine orange FP displacement", "values": [{"smiles": "CCn1cc(CN2CCC(C(=O)Nc3cccc(-c4cccc(Cl)c4)c3)CC2)cn1", "outcome": "inactive"}, {"smiles": "CC(C)[C@@H](C)/C=C/[C@@H](C)[C@H]1CC[C@@H]2[C@]1(C)CCC1[C@]23C=C[C@]2(C[C@@H](O)CC[C@]12C)N(c1ccc([N+](=O)[O-])cn1)O3", "note": "(stereo partly specified)", "outcome": "inactive"}, {"smiles": "CN(C)CCNC(=O)c1cccc(-c2cnc3c(NC=O)cc(-c4cccc(C(F)(F)F)c4)cn23)c1", "outcome": "inactive"}, {"smiles": "O=C1CCC(C(=O)OCC(=O)Nc2ccc(OC(F)F)cc2)=NN1", "outcome": "inactive"}, {"smiles": "Cc1cc(C)c2nc3nc(C)cc(C)c3c(N)c2c1", "AC50": "30 µM (active)"}, {"smiles": "Cc1cc2oc3ccc(NCCC4CCCN4C)cc3c(=O)c2cc1C", "note": "(stereo unspecified)", "outcome": "inactive"}, {"smiles": "CCN(CC)CCC(c1ccc2c(c1)OCO2)c1c(OC)cc(OC)c2c(-c3ccccc3)cc(=O)oc12", "note": "(stereo unspecified)", "outcome": "inactive"}, {"smiles": "COc1ccc2sc(N(CCCN(C)C)C(=O)c3ccc(S(=O)(=O)N(C)C4CCCCC4)cc3)nc2c1", "outcome": "inactive"}, {"smiles": "Cc1cccc(-c2nc3ccc(C(=O)NCCN4CCN(C)CC4)cc3nc2-c2cccc(C)c2)c1", "outcome": "inactive"}, {"smiles": "COC1=C(N2CCOCC2)C(=O)c2ccccc2C1=O", "outcome": "inactive"}, {"smiles": "CCN(CC)CCN(C(=O)c1ccc2c(c1)CCCC2)c1nc2c(OC)cccc2s1", "outcome": "inactive"}]}]}
